Data taken from PubChem BioAssay AID504834 (National Center for Advancing Translational Sciences (NCATS), 2011).
The whole screen tested about 320,000 compounds, of which about 22,000 (6.9%) were called active. Where a call stands in place of a potency, no number is given. Another 27% or so got no clear call; they are omitted. For the sample, actives were picked, then their nearest neighbours and some compounds at random. Values without a mark were called inactive. The call rests on the fitted dose curve; in most records, active means well fitted inhibition curve with a large enough effect; inconclusive means small, poorly fitted or top-dose-only effect, or another doubt; inactive means no such curve, though single readings can be large or run the other way.

test: Primary qHTS for delayed death inhibitors of the malarial parasite plastid, 96 hour incubation; settings: P. falciparum luciferase reporter growth; series mostly up to 28.7 µM
Summary of the method: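 Cell-based qHTS: luciferase-tagged P. falciparum in erythrocytes (2% hematocrit, 0.05% parasitemia final) incubated with compounds for 96 hours, 37 C, 5% CO2; luciferase detection reagent then added and luminescence measured.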
Potency means the concentration at half of the fitted maximal effect.

Row | SMILES | Potency | activity change, negative = inhibition
1 | Cc1cc(S(=O)(=O)NC2CCCC2)ccc1-n1cnnn1 | inactive | –
2 | O=C(OCC(=O)N1CCN(C(=O)c2ccco2)CC1)c1cccc(O)c1 | inactive | –
3 | COCCCn1c(SCC(=O)NC2CCCC2)nnc1-c1ccccc1 | inactive | –
4 | NC(=O)c1ccsc1NC(=O)COC(=O)COc1ccc(C=O)cc1 | inactive | –
5 | Cc1ccc(C(O)P(=O)(OC(C)C)c2ccc(N(C)C)cc2)cc1 (stereo not given) | inactive | –
6 | C[C@H](OC(=O)n1ccnc1)[C@@H]1O[C@@]2(C)CCC[C@@H]1O2 | inactive | –
7 | COc1ccccc1OCCC(=O)OCC(=O)NCc1ccccc1 | inactive | –
8 | O=S(=O)(NC1CC1)c1ccc(F)c(F)c1 | inactive | –
9 | CCCCNC(=O)CCn1c(=O)c2ccccc2n(Cc2cc(C)ccc2C)c1=O | inactive | –
10 | COc1ccc(NC(=O)C2COc3ccccc3O2)cc1 (stereo not given) | 1.17 µM (active) | –
11 | CC(C)CN(C(=O)c1ccc2c(c1)OCO2)C1CCS(=O)(=O)C1 (stereo not given) | inactive | –
12 | CCCc1c(C(=O)N/N=C(\C)CCc2ccc(OC)cc2)nnn1-c1nonc1N | inactive | –
13 | COc1ccc(CNC(=O)C2CCN(C(=O)c3ccccc3)CC2)cc1 | inactive | –
14 | Cc1ccc(N2CC(C(=O)Nc3cc(Cl)ccc3-n3cncn3)CC2=O)cc1 (stereo not given) | inactive | –
15 | COc1ccc(CN2CCCC(N3CCc4ccccc4C3)C2)c(O)c1 (stereo not given) | 8.28 µM (active) | –
16 | CCN(CC)S(=O)(=O)c1ccc(N2CC(C(=O)NCc3cccnc3)CC2=O)cc1 (stereo not given) | inactive | –
17 | Oc1c(CN2CCCC2)cc(COCc2ccccc2)c2cccnc12 | 2.08 µM (active) | –
18 | O=C(NNC(=O)c1cccc(S(=O)(=O)Nc2ccc(Cl)cc2)c1)c1ccc(=O)[nH]c1 | inactive | –
19 | CCOc1ccc(CNC(=O)C2CCCN(c3nnc(C)c4c(C)n(-c5ccccc5)nc34)C2)cc1 (stereo not given) | inactive | –
20 | Cc1c(Cc2ccccc2)c(=O)oc2cc(OCC(N)=O)ccc12 | inactive | –
21 | Cc1nc(C)c2c(c1C(F)(F)F)-c1ccccc1C2(F)F | 11.7 µM (active) | –
22 | CCOC(=O)C1=NNC2(c3ccc(Cl)cc3)C(=O)N(c3cc(C)cc(C)c3)C(=O)C12 (stereo not given) | inactive | –
23 | COc1ccc(S(=O)(=O)n2cnc3ccccc32)c(C)c1 | inactive | –
24 | COc1cc(C(=O)NN(CCC#N)C2=NS(=O)(=O)c3ccccc32)cc(OC)c1OC | inactive | –
25 | CCCCSc1nc2ccccc2[nH]1 | inactive | –
26 | O=C(NCC(c1cccs1)N1CCOCC1)c1cc(Cl)ccc1[N+](=O)[O-] (stereo not given) | inactive | –
27 | CCCn1nc(C(=O)Nc2ccc3nc(C)sc3c2)c2ccccc2c1=O | inactive | –

Row | SMILES | Potency | activity change, negative = inhibition
28 | COc1ccc2[nH]c(C(=O)N3CCN(C)CC3)c(C)c2c1 | inactive | –
29 | CCn1c(SCC(=O)Nc2ccccc2F)nc2c(c1=O)SC(C)C2 (stereo not given) | 11.7 µM (active) | –
30 | O=C(COc1ccccc1Cl)Nc1ccccc1C(=O)NC1CC1 | inactive | –
31 | Cn1cccc1C(=O)N1CCc2ccccc2C1 | inactive | –
32 | CCOc1ccc(S(=O)(=O)N2CCC(c3ccccc3)CC2)cc1C(=O)O | inactive | –
33 | CCN1CCN(CC(=O)Nc2sc3c(c2C#N)CCC3)CC1 | inactive | –
34 | CC(C)CC(=O)N1CCN(Cc2cccc(Cl)c2)CC1 | inactive | –
35 | CCn1nnnc1SCC(=O)Nc1ccc(N(C)C)cc1 | inactive | –
36 | COc1cc(C=O)c(Br)cc1OCC(=O)NCc1ccccc1 | 11.7 µM (active) | –
37 | CCC(CC)C(=O)N1CC(=O)Nc2ccc(Br)cc2C1c1ccccc1 (stereo not given) | 8.28 µM (active) | –
38 | CN=C1S/C(=C\c2ccc(Sc3ccc(Cl)cc3)o2)C(=O)N1C | inactive | –
39 | COc1cc(Cl)c(C)cc1NC(=O)CN1CCCCCC1 | inactive | –
40 | CC(=O)Nc1ccccc1OC(=O)N1CCOCC1 | inactive | –
41 | O=C(CCn1nnc2ccccc2c1=O)N[C@@H](Cc1c[nH]c2ccccc12)C(=O)O | inactive | –
42 | Cc1nn(C(C)(C)C)c(OC(=O)CC(C)C)c1S(=O)(=O)c1ccccc1 | 9.28 µM (active) | –
43 | CCCc1ccc(OCC(O)CN2CCN(C(=O)OCC)CC2)cc1 (stereo not given) | inactive | –
44 | O=C(NC1CC2CCCC(C1)N2C(=O)N1CCCCC1)C1CCCCC1 (stereo not given) | 14.7 µM (active) | –
45 | O=C(/C=C\c1cn(-c2ccccc2)nc1-c1cccs1)N1CCOCC1 | 10.4 µM (active) | –
46 | Nc1nnn(CC(=O)N/N=C/c2ccc(O)cc2)n1 | inactive | –
47 | Cc1ccc(S(=O)(=O)N2CCCCC2)cc1C(=O)N1CCN(CCO)CC1 | inactive | –
48 | CCOC(=O)c1c(C)oc2ccc(OCC(=O)N(CC)CC)cc12 | inactive | –
49 | O=S(=O)(c1cccc(-c2cn3ccccc3n2)c1)N1CCCC1 | inactive | –
50 | CCCOP(=O)(c1ccc(N(C)C)cc1)C(O)c1cc(OC)c(OC)c(OC)c1 (stereo not given) | 10.4 µM (active) | –
51 | Cc1ccccc1-c1n[nH]c(=S)n1C | – | 19.3% [at 5.75 µM]
52 | CC1(C)CC(=O)c2ccc(O)cc2O1 | inactive | –
53 | CC(C)c1cc(C(=O)N/N=C/C(Br)=C/c2ccccc2)n[nH]1 | 3.29 µM (active) | –
54 | COC(=O)c1ccc(Nc2ncnc3sccc23)cc1 | inactive | –

Row | SMILES | Potency | activity change, negative = inhibition
55 | COc1ccccc1CN1CCCC(N2CCN(c3ccc(F)cc3)CC2)C1 (stereo not given) | inactive | –
56 | CCn1c(SCC(=O)NC2CCCC2)nnc1-c1ccoc1C | inactive | –
57 | Cc1ccc2c(cnn2C(=O)CCC(=O)NC2CCCC2)c1 | inactive | –
58 | COc1cccc(N2C(=O)CC(N3CCc4ccccc4C3)C2=O)c1 (stereo not given) | inactive | –
59 | CCn1nc(C(=O)Nc2ccc(N3CCOCC3)cc2)c2ccccc2c1=O | inactive | –
60 | C[C@@H](Nc1nc(-c2ccccc2)nc2c1oc1ccccc12)C(=O)O | inactive | –
61 | Cc1ccc(-c2csc(NC(=O)C3=COCCO3)n2)cc1C | 6.57 µM (active) | –
62 | COc1ccc(Cl)cc1NC(=O)CCN1CCOCC1 | inactive | –
63 | CN(C)[C@@H]1C(=O)C(C(N)=O)=C(O)[C@@]2(O)C(=O)C3=C(O)c4c(O)ccc(Cl)c4[C@@H](O)[C@H]3C[C@@H]12 | 0.37 µM (active) | –
64 | COc1cc(C(=S)NCc2ccccc2)cc(Br)c1O | inactive | –
65 | COc1ccc(S(=O)(=O)N2CCCC(C(=O)NCCCn3ccnc3)C2)cc1OC (stereo not given) | inactive | –
66 | Cc1nn(C)c(C)c1C(C)NC(=O)c1ccc(OC2CCN(Cc3ccccn3)CC2)cc1 (stereo not given) | inactive | –
67 | O=C(CN1C(=O)COc2ccccc21)Nc1ccc(F)cc1 | 1.47 µM (active) | –
68 | Cc1nc(Cl)c2oc3ccccc3c2n1 | inactive | –
69 | Cc1nn(CC(=O)NC2CCCCC2)c(=O)c2cccn12 | inactive | –
70 | Cn1c(CCC(=O)Nc2ccccc2F)nnc1SCC(=O)Nc1ccccc1Cl | inactive | –
71 | O=C(CSc1n[nH]c(-c2cccnc2)n1)Nc1ccc(Cl)cc1 | inactive | –
72 | O=C(CN1C(=O)COc2ccccc21)NCCN1CCc2ccccc2C1 | inactive | –
73 | CCN1CCN(C(=O)N(Cc2ccc(Cl)cc2)S(=O)(=O)c2ccc(C)cc2)CC1 | inactive | –
74 | CC(C)(C)c1cc[n+](-c2[nH]c(=O)sc2/C=N/N=C(\[O-])c2ccccc2)cc1 | inactive | –
75 | CCOC(=O)c1sc(NC(=O)CSc2ncccn2)c(C#N)c1C | inactive | –
76 | Cn1c2ccccc2c2cc(/C=C(\NC(=O)c3ccccc3)C(=O)NCC(=O)O)ccc21 | inactive | –
77 | COc1ccc(-c2cc(C(F)(F)F)nc(NCc3cccnc3)n2)cc1 | 13.1 µM (active) | –
78 | [2H]C(CCOS(N)(=O)=O)c1ccccc1 (stereo not given) | inactive | –
79 | COc1cc2c(cc1OC)C(c1cccc([N+](=O)[O-])c1)=NCC2 | inactive | –
80 | Cc1cccc(C(C)C)c1NC(=O)COC(=O)C1CC(=O)N(Cc2ccccc2)C1 (stereo not given) | inactive | –
81 | COc1ccc(S(=O)(=O)n2nc(C)c(S(=O)(=O)N3CCOCC3)c2C)cc1 | inactive | –

Row | SMILES | Potency | activity change, negative = inhibition
82 | CCc1ccc(OCC(O)CN2CCN(CCO)CC2)cc1 (stereo not given) | inactive | –
83 | CC[C@H]1CN2CCc3cc(OC)c(OC)cc3[C@@H]2C[C@@H]1C[C@H]1NCCc2cc(OC)c(OC)cc21 | 0.0738 µM (active) | –
84 | O=C(NCc1ccccc1Cl)NC(=O)c1csc([N+](=O)[O-])c1 | inactive | –
85 | C=CCCN(Cc1ccccc1)S(=O)(=O)c1ccccc1Br | inactive | –
86 | O=c1[nH]c(CSc2ccccc2)nc2c1oc1ccccc12 | 5.22 µM (active) | –
87 | Cc1ccc(S(=O)(=O)NCCCn2ccnc2)cc1C(=O)NC(C)C | inactive | –
88 | CCOC(=O)C1=C(N)N(c2ccc(C)cc2)C2=C(C(=O)CCC2)C1c1cccs1 (stereo not given) | 3.7 µM (active) | –
89 | CNC(=O)CSc1nnnn1-c1ccc(C)cc1C | inactive | –
90 | CCn1c(SCC(=O)c2ccc3ccccc3c2)nnc1-c1cccs1 | inactive | –
91 | COc1ccc(C(C)(C)C)cc1NC(=O)CCN1C(=O)C2CCCCC2C1=O (stereo not given) | inactive | –
92 | Cc1cc(C)n2nc(C(=O)OCC(=O)N(CCC#N)c3ccc(F)cc3)nc2n1 | inactive | –
93 | Cc1cc2c(cc1C)N(Cc1ccccc1)C1=NCCCN12 | 7.38 µM (active) | –
94 | COc1ccc(NC(=O)CCC(=O)Nc2nnc(C3CCCCC3)s2)cc1 | inactive | –
95 | O=S(=O)(c1cccc(-c2nnc3n2CCCCC3)c1)N1CCOCC1 | inactive | –
96 | CC(NC(=O)COc1cccnc1[N+](=O)[O-])c1ccc(Cl)cc1Cl (stereo not given) | inactive | –
97 | COc1cc(C(=O)NCc2cc3cc(Cl)ccc3n2C)cc(OC)c1OC | inactive | –
98 | OCC[C@H]1C[C@@H](O)[C@H](O)[C@]2(OCCCc3ccccc32)O1 | inactive | –
99 | O=C(c1cc2ccccc2s1)N1CCN(c2ccccn2)CC1 | inactive | –
100 | COc1cc(Cl)c(C)cc1NC(=O)CSc1nnc(-c2ccco2)n1CC(C)C | 10.4 µM (active) | –
101 | CCCCn1nc(C(=O)Nc2cccc(C(=O)NC3CC3)c2)c2ccccc2c1=O | 11.7 µM (active) | –
102 | O=C(C1CCC1)N1CCN(c2ccccc2)CC1 | inactive | –
103 | CS(=O)(=O)C1=NN2C(=N)/C(=C\c3ccc(OCCOc4ccccc4)cc3)C(=O)N=C2S1 | inactive | –
104 | Cn1ncc2c(N3CCCCC3)nc(NCCCO)nc21 | inactive | –
105 | COc1ccc(OCCC(=O)c2ccc(OC)cc2)cc1 | inactive | –
